What was measured:
Assay in all cases: PBM binding z-score (relative to random genomic background probes); higher = stronger binding; sequences stand for … in GC…GCGATTGACAGCGTAGAATGAAGG
[1] = test system: FXR:RXRa (NR concentration 270 nM, RXRa partner concentration 90 nM)
How it was run: (§1)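 Antibodies against each partner of ligand-free nuclear receptor dimers (one per run) detected binding on custom Agilent 4×180K protein-binding microarrays after 1 h incubation. The double-stranded probes had 34-nt variable regions carrying direct-repeat seeds, single-nucleotide variants, half-site ablations and random human genomic background sequences. Binding z-scores, from regression-normalized fluorescence, use the random background probes as reference.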

[2] = test system: LXRa:RXRa (NR concentration 270 nM, RXRa partner concentration 90 nM)
How it was run: as §1

[3] = test system: LXRa homodimer (NR concentration 270 nM)
How it was run: as §1

[4] = test system: LXRb:RXRa (NR concentration 270 nM, RXRa partner concentration 90 nM)
How it was run: as §1

[5] = test system: LXRb homodimer (NR concentration 270 nM)
How it was run: as §1

[6] = test system: PPARa:RXRa (NR concentration 270 nM, RXRa partner concentration 90 nM)
How it was run: as §1

[7] = test system: PPARg:RXRa (NR concentration 180 nM, RXRa partner concentration 90 nM)
How it was run: as §1

[8] = test system: PPARg:RXRa 270nM:90nM, anti-RXR (NR concentration 270 nM, RXRa partner concentration 90 nM)
How it was run: as §1

[9] = test system: PPARg:RXRa 30nM:10nM, anti-RXR (NR concentration 30 nM, RXRa partner concentration 10 nM)
How it was run: as §1

[10] = test system: PPARg:RXRa 90nM:30nM, anti-RXR (NR concentration 90 nM, RXRa partner concentration 30 nM)
How it was run: as §1

Sequence | PBM binding z-score [1] | PBM binding z-score [2] | PBM binding z-score [3] | PBM binding z-score [4] | PBM binding z-score [5] | PBM binding z-score [6] | PBM binding z-score [7] | PBM binding z-score [8] | PBM binding z-score [9] | PBM binding z-score [10]
ATCTCCAGGTAACCAAGTTCAGTGAATGCCGAAC | 0.454 | 0.776 | 1.02 | 0.753 | 0.946 | 0.696 | 0.227 | 0.427 | 0.0617 | 0.231
AATACAGGGTCATCGTAGGCCAGCGTACGCACAG | 7.47 | 6.19 | 2.61 | 4.66 | 1.23 | 6.28 | 6.7 | 5.95 | 2.73 | 4.61
TCTCAAAGTTCAAAGGTAACGTAAGTATCCACAC | 6.76 | 6.41 | 5.13 | 4.82 | 2.02 | 5.43 | 4.77 | 5.77 | 5.16 | 5.6
GCTAGTTGGTCAGTACAAGGTCACACACCGGTCG | 2.58 | 2.63 | 2.97 | 2.59 | 0.352 | 3.05 | 1.38 | 1.94 | 0.146 | 1.33
TCTGCTAGGTCAACGAAGGTCAGCTAATCTGCTA | 4.67 | 5.5 | 2.58 | 3.81 | 0.162 | 4.32 | 3.83 | 4.05 | 2.3 | 3.7
CCTACTGGGCCAAACGTCATTGATTCCAATGCTC | -0.411 | -0.228 | -0.236 | -0.0474 | -0.218 | 2.31 | 4.96 | 6.47 | 5.56 | 6.79
TCTTGTAGATCAAGCAGGATAAGAAAGCCTGAGT | -0.0578 | -0.0477 | -0.267 | -0.411 | -0.605 | 0.163 | -0.0969 | 0.937 | 2.58 | 1.76
GCGACTGGGGCATTAGCAGGTTACCATAACTTAA | -0.284 | 0.0464 | 0.0141 | 0.936 | -0.458 | 0.973 | 0.712 | 0.609 | -0.0543 | 0.0308
CTCGAAAGGTCGTGCTCAGGTCAGTATACCAAAC | 5.86 | 5.15 | 1.44 | 4.15 | 0.558 | 5.2 | 3.19 | 4.09 | 1.06 | 2.7
TTAGCAAGGTGAGCTGAGGTCGTTGATCCAACTC | 0.796 | 1.32 | -0.635 | 0.393 | -0.992 | 1.72 | -0.0318 | 0.607 | -0.48 | 0.182
TCTGCTAGTTCAGTTGGTCAGCTAACGAGCTGCC | -0.661 | -0.0879 | -0.708 | -0.52 | 0.193 | 0.1 | -1.03 | 0.545 | 1.27 | 0.794
GCTCGGAGGACAAGGGCAGAGCTTTGTCCGTAGA | -0.487 | -0.674 | -0.975 | -1.04 | -1.47 | -0.451 | -0.879 | -0.532 | -1.18 | -0.777
CCGACTGGGGCGAGGTTACCATAACGCACAGCCA | 0.344 | 0.809 | -0.212 | 0.84 | -0.662 | 1.49 | 1.16 | 1.05 | -0.243 | 0.417
ACTTGCAGGCCAAGGGTCACTCAAGATTAGTCCG | 2.94 | 2.83 | 0.304 | 2.98 | 0.0149 | 4.99 | 8.46 | 7.35 | 6.52 | 7.71
TCGAGTAGGTTAGTCGGGACATTCAGCCAACATA | 2.7e-05 | 0.0232 | -0.222 | -0.141 | -1.03 | 0.291 | 0.156 | 0.639 | 0.983 | 0.955
GAAGACAGGTGAAACGCAGGTAACTCAGGGTGGC | 0.0149 | 0.318 | -0.652 | -0.0898 | -0.743 | 1.14 | 0.681 | 0.383 | -0.249 | -0.0724
TCTGCTAGGTCAACGATGGTCGGCTAATCTGCTA | 3.06 | 2.14 | -0.28 | 1.11 | -0.00978 | 2.9 | 2.1 | 3.01 | 1.81 | 2.42
GCATATAGGTAATACAAGTTGAAAGTCCGATTGT | 0.281 | 0.793 | -0.112 | 0.0778 | -0.33 | 1 | 1.05 | 0.484 | -0.0817 | 0.166
ACTATTAGTTGACTTAGGTCAACCGATACGACGC | 1.69 | 2.25 | 1.71 | 2.39 | 1.28 | 2.29 | 1.35 | 1.35 | 0.53 | 0.993
CAAACTAGGTGAAAGGTCAAAGTCGAGCCAACCA | 6.87 | 6.26 | 4.36 | 6.08 | 2.26 | 7.39 | 14.1 | 11.5 | 15.3 | 14.2
CGTCCAAAGTCAGCAGGTCAGTGAAAGCGACGTG | 0.237 | 0.521 | 0.0163 | 0.578 | -0.765 | 1.24 | -0.0107 | 0.0351 | -0.634 | -0.432
CCTACTGGGCCACGAAAGGTCTTTGATTCAGTGA | 0.186 | -0.153 | -0.487 | -0.225 | -1.08 | 1.31 | 1.84 | 1.99 | -0.0558 | 0.769
TCTAGCAGGCCAGAGGGTCACTCGAGAGGTACGG | 0.927 | 0.659 | -0.59 | 0.806 | -1.36 | 2.11 | 1.36 | 2.59 | 1.79 | 2.52
CCTTACGGGTCAGTCCAGGTTATAGCATCGGAGT | 3.69 | 3.88 | 0.251 | 1.74 | -0.12 | 2.85 | 1.11 | 1.64 | 0.319 | 0.821

— the supplement of paper PMC6555819
